PubChem BioAssay AID686978 (National Center for Advancing Translational Sciences (NCATS), 2013)
In all, about 420,000 compounds went through this assay and about 64,000 (15%) were called active. Inconclusive results (about 27%) are left out. Calls follow the shape of the dose curve; as a rule, active = well fitted inhibition curve with a large enough effect; inconclusive = small, poorly fitted or top-dose-only effect; inactive = flat fitted curve, though single readings scatter. These entries were drawn from the full list.

Experiment: qHTS for Inhibitors of human tyrosyl-DNA phosphodiesterase 1 (TDP1): qHTS in cells in absence of CPT; also: nearly all actives have a fitted effect of over 55% in size
Settings: DT40 Tdp1-/- hTDP1 cells, no CPT, ATP luminescence, 48 h; activity change, negative = growth inhibition: at 46.2 µM (top of the series)
Outline: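 Chicken DT40 Tdp1-/- cells stably complemented with human TDP1 were seeded at 400 cells/well with DMSO in place of 20 nM camptothecin. After compound pinning, cells grew at least 48 hr at 37 °C; viability read by CellTiter-Glo luminescence.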
% is scaled to controls: 0 for no effect and ±100 for the full control effect; potency is read from the fitted curve at half-maximal effect.

Row | SMILES | activity change, negative = growth inhibition | Potency
1 | O=C(Oc1cccc(C(=S)N2CCOCC2)c1)c1cccc(Cl)c1 | -8.76% (inactive) | –
2 | CCCOc1ccc(C(=O)NCCc2ccccc2)cc1 | -5.72% (inactive) | –
3 | Cc1ccc2nc(-c3cccnc3)c(NC3CCCC3)n2c1 | – | 20.6 µM (active)
4 | NC(=O)COC(=O)c1sc2cc(F)ccc2c1Cl | 14.2% (inactive) | –
5 | Cc1ccc(-c2nc(CSCC(=O)NC3CCN(Cc4ccccc4)CC3)c(C)o2)cc1 | – | 16.4 µM (active)
6 | CC(=O)C[C@@H](O)CC(=O)[C@H]1OC(=O)CCCCCCc2ccccc21 | -9.45% (inactive) | –
7 | CC(C)(C)c1ccc(SCCc2ccncc2)cc1 | – | 16.4 µM (active)
8 | CC(=O)Nc1ccc(N2C(=O)CC(Sc3nccc(C)n3)C2=O)cc1 (configuration not stated) | -28.4% (inactive) | –
9 | Cc1ccc(S(=O)(=O)N(CC(=O)Nc2cccc([N+](=O)[O-])c2)Cc2ccc(Cl)cc2)cc1 | – | 25.9 µM (active)
10 | O=C(N/C(=C\c1ccc(O)cc1)C(=O)N1CCCCC1)c1ccccc1 | 12.8% (inactive) | –
11 | Cc1ccc(O)c(NC(=O)COc2cc(C)ccc2C)c1 | -27.4% (inactive) | –
12 | COc1ccc(CCNC(=O)C(=O)NCC2CCNCC2)cc1OC | -6.66% (inactive) | –
13 | Cc1ccc(OCCCn2c(=O)oc3ccccc32)cc1 | 11.2% (inactive) | –
14 | CC(C)(C)N1CC(c2nc3ccccc3n2Cc2ccc(F)cc2)CC1=O (configuration not stated) | -19.4% (inactive) | –
15 | CC(C)=C(NC(=O)c1ccco1)C(=O)NCCc1nc2ccccc2[nH]1 | -3.68% (inactive) | –
16 | COc1ccc(NC(=O)Nc2cccc(-c3noc(C)n3)c2)cc1 | -28.2% (inactive) | –
17 | COC(=O)c1ccc(COc2ccc(C#N)cc2)o1 | 3.16% (inactive) | –
18 | Cc1cccc(N2CCN(C(c3ccccc3)c3nnnn3CC3CCCO3)CC2)c1C (configuration not stated) | – | 11.6 µM (active)
19 | CCCCN(CC)C(=O)C1CCCN(S(=O)(=O)c2cccc3nsnc23)C1 (configuration not stated) | – | 18.4 µM (active)
20 | O=S(=O)(Nc1ncnc2sccc12)c1cccc(F)c1 | -22.3% (inactive) | –
21 | Cc1ccc(NC(=O)Cn2sc3ccccc3c2=O)cc1 | – | 4.61 µM (active)
22 | CC(C)(C)C(=O)COC(=O)c1cc(S(=O)(=O)N2CCCCC2)ccc1N1CCOCC1 | -3.08% (inactive) | –
23 | Cn1c(N2CCOCC2)c(C=O)c2ccccc21 | -2.65% (inactive) | –

Row | SMILES | activity change, negative = growth inhibition | Potency
24 | Cn1nc(C(C)(C)C)c(NC(=O)c2sccc2Cl)c1C(C)(C)C | -23.7% (inactive) | –
25 | O=C(CS(=O)(=O)Cc1ccccc1)Nc1cccnc1 | -9.09% (inactive) | –
26 | Oc1ccccc1CN1CCN(C(c2ccccc2)c2ccccc2)CC1 | – | 16.4 µM (active)
27 | COC(=O)c1cc(OCC(=O)NC2CCCc3ccccc32)cc(C(=O)OC)c1 (configuration not stated) | -6.64% (inactive) | –
28 | Cc1cccc(-n2c(C)cc(/C=N/NC(N)=S)c2C)c1 | – | 5.8 µM (active)
29 | Cc1ccc(NC(=O)CSc2nnc(CNC(=O)c3ccccc3F)o2)cc1Cl | 6.65% (inactive) | –
30 | CC(C)NC(=O)CCCn1c(=S)[nH]c2cc3c(cc2c1=O)OCO3 | -20.5% (inactive) | –
31 | COc1ccc2oc(=O)c(-c3cn4c(n3)sc3cc(OC)ccc34)cc2c1 | -13.4% (inactive) | –
32 | O=C1CSC(=S)N1c1ccc(Cl)c(Cl)c1 | -2.25% (inactive) | –
33 | Cc1cccc(-n2nc3c(c2NC(=O)c2ccc(Br)o2)CSC3)c1C | -18.1% (inactive) | –
34 | CC(C)CNC(=O)COC(=O)/C=C/c1ccco1 | -4.26% (inactive) | –
35 | OCCN1CCN(c2ncnc3c2ncn3[C@H]2CN(Cc3ccco3)C[C@@H](CO)O2)CC1 | -10.1% (inactive) | –
36 | COc1cccc(OCCCN2CCCCCC2)c1 | 2.05% (inactive) | –
37 | O=C(NCC(=O)N1CCN(c2ncc(C(F)(F)F)cc2Cl)CC1)c1ccc(Br)o1 | – | 18.4 µM (active)
38 | O=C1C(C=NCC2CCCO2)=C(O)c2ccccc21 (configuration not stated) | -16.7% (inactive) | –
39 | CCCN(C/C=C\I)[C@@H]1CCc2cccc(O)c2C1 | – | 21.1 µM (active)
40 | C[C@H](CO)N1C[C@H](C)[C@@H](CN(C)C(=O)Nc2ccc3c(c2)OCO3)Oc2c(cccc2N(C)C)C1=O | -12.8% (inactive) | –
41 | COc1ccc(-n2nc3c(c2NC(=O)Cc2cccc(C)c2)CS(=O)C3)cc1 (configuration not stated) | -2.75% (inactive) | –
42 | CCCCn1nnnc1NCc1cc(OC)c(OC)c(OC)c1 | -16% (inactive) | –
43 | Cc1cc(=O)oc(C)c1C(=O)NC1CC(C)(C)NC(C)(C)C1 | -1.14% (inactive) | –
44 | CCc1nc2sc3c(Cl)ncnc3c2c2c1CCCC2 | 16.2% (inactive) | –
45 | COCCCNC(=S)N(Cc1ccccc1)Cc1ccc(F)cc1 | -14.6% (inactive) | –
46 | COc1ccc(CC(=O)Nc2cc(S(=O)(=O)N3CCCCC3)ccc2N2CCN(C)CC2)cc1 | -22% (inactive) | –

Row | SMILES | activity change, negative = growth inhibition | Potency
47 | Cc1ccc(C(=O)NCC(=O)OCC(=O)NC2CCCCCCC2)cc1 | 8.07% (inactive) | –
48 | COc1ccc(-c2c(C)cc3oc(=O)cc(-c4ccccc4)c3c2C)cc1OC | – | 23.1 µM (active)
49 | Cc1ccc(CN2CCNC(=O)C2CC(=O)NCc2csc(C(C)C)n2)cc1 (configuration not stated) | -4.7% (inactive) | –
50 | O=C1C(=O)N(c2ccccc2)C(c2ccccc2)C1c1ccccc1 (configuration not stated) | 10.2% (inactive) | –
51 | COc1ccc(S(=O)(=O)NCC(=O)NC2CC2)cc1OC | 25.6% (inactive) | –
52 | O=C(NCc1ccccn1)c1cc2ccccc2oc1=O | 0.085% (inactive) | –
53 | O=C(NC1CCCC1)C1CCN(C(=O)Nc2cccc(Cl)c2)CC1 | 0.869% (inactive) | –
54 | CC1(C)Cc2cccc(OCC(N)=O)c2O1 | 8.49% (inactive) | –
55 | O=C(Cn1cnc2c(nnn2-c2ccccc2)c1=O)N1CCC(Cc2ccccc2)CC1 | – | 20.6 µM (active)
56 | N#CCCN1CCN(S(=O)(=O)c2ccc(S(=O)(=O)NC3CC3)cc2)CC1 | 3.76% (inactive) | –
57 | Cc1cccc(CSc2nc3ccncc3n2Cc2ccc(C(=O)O)cc2)c1 | -2.18% (inactive) | –
58 | Cc1ccc(S(=O)(=O)NCCC(=O)Nc2cccc(S(N)(=O)=O)c2)cc1C | -7.74% (inactive) | –
59 | COc1ccc(S(=O)(=O)N2CCN(c3cnccn3)CC2)cc1 | -19.6% (inactive) | –
60 | CC(=NNC(=O)c1ccc2nc[nH]c2c1)c1ccc(Br)cc1 | -25.5% (inactive) | –
61 | CCc1ccc(Oc2coc3cc(O)ccc3c2=O)cc1 | -1.36% (inactive) | –
62 | Cc1ccc(NC(=O)CSc2nc3c([nH]c4ccccc43)c(=O)n2-c2ccccc2)cc1Cl | – | 23.1 µM (active)
63 | O=C1C=C(NCCNc2c(F)c(F)c(CO)c(F)c2F)CCC1 | -8.45% (inactive) | –
64 | O=C(CCS(=O)(=O)c1ccccc1)NC1CCCC1 | 22% (inactive) | –
65 | CCCn1cc(SCC(N)=O)c2ccccc21 | 12.8% (inactive) | –
66 | C=CCOc1cccc(C2NC(=O)c3ccccc3O2)c1 (configuration not stated) | -17.6% (inactive) | –
67 | COc1ccccc1N1CCN(C(=O)c2cc(=O)c3cc(C)cc(C)c3o2)CC1 | – | 0.0082 µM (active)
